# Target: Shiga toxin 2 (Escherichia coli O157:H7) (UniProt P09385+P09386)
# Test: E. coli 0.157:H7 Shiga Toxin SOP - stx2 screening assay
# Type: functional
# Set-up: scale not given: direction of the effect not stated beside the values
# Settings: 30 µM
row,SMILES,Percent Effect [%]
1,CCc1ccc(S(=O)(=O)Nc2cc(C(=O)O)c(F)cc2F)s1,-16.1
2,CC(C)(O)C1CCN(C(=O)Nc2nc(-c3ccccc3)ns2)CC1,-6.7
3,O=C(Cc1cccc(F)c1)NCCNCc1ccco1,3.74
4,COCCCN(C)C1CCCN(Cc2noc(C)n2)C1 (stereo unspecified),-16.4
5,COCCCC1(CO)CCCN(CCS(C)(=O)=O)C1 (stereo unspecified),0.747
6,O=C(CN(Cc1ccccc1)CC1CCOCC1)Nc1nccs1,-19
7,CCc1nc(CN(C)C2CCN(CCS(C)(=O)=O)C2)no1 (stereo unspecified),-32.8
8,COc1ccccc1OC1CCN(Cc2cnc(N(C)C)nc2)CC1,17.9
9,COCCN1CCC(CN(CC2CCCO2)C(=O)COC)CC1 (stereo unspecified),-0.207
10,Cc1ccsc1C(=O)NCCCn1nc2ccccn2c1=O,16.8
11,CC(O)CN1CCN(Cc2nnc(C3CC3)o2)CC1 (stereo unspecified),-17.9
12,Cc1cc(-c2nnc(SCC(=O)O)n2C(C)c2ccccc2)nn1C (stereo unspecified),2.98
13,CC(OCC(F)(F)F)C(=O)N1CCCCC1 (stereo unspecified),-2.39
14,Nc1nc(C2CCN(C(=O)c3cscn3)CC2)cs1,-10.9
15,CC1c2ncc(COc3cccnc3)n2CCN1C(=O)Cc1ccco1 (stereo unspecified),-2.51
16,O=C(NC1CC1)c1cc(NC(=O)N2CCCC(O)C2)ccc1Cl (stereo unspecified),-38.6
17,Cc1cccc(CNCc2c(C(C)C)nn(C)c2N2CCOCC2)n1,12.3
18,Cc1csc(Nc2cc(C3CCCCN3C)nc(C)n2)n1 (stereo unspecified),-11.8
19,Cc1csc(C2CCCN(C(=O)c3cc(Cl)c[nH]3)C2)n1 (stereo unspecified),29.7
20,CCCc1nc(N2CCN(CC)CC2)c2c(n1)c(C)nn2CC,-8.6
21,Cc1nc(CN2CCCN(CCOc3cccc(C#N)c3)CC2)no1,19.3

# Source: ChEMBL document CHEMBL3988442, “University of Dundee, Small-Polar-MMV Screening Library” (2021)
